Structures are written as SMILES. The panel holds about 83,000 compounds, 20% with a hit somewhere; the sample as a whole holds those more often.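 Cells were grown in 96-well plates and exposed to the test compound at a single concentration for 48 hours; results are reported as percent growth, with values below 10 considered active.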 A number with no mark means an inactive call. Activity calls are given as the source filed them.

Drawing on PubChem BioAssay (NCI), this text covers growth for four molecules.

Among the test systems are MDA-MB-435 melanoma; SW-620 colon; MCF7 breast; HCT-116 colon; HCC-2998 colon; KM12 colon; BT-549 breast.
What all share (assay): NCI-60 one-dose screen, 48 h (100 = growth as untreated, 0 = no growth, -100 = all killed)
Holding throughout (settings): 10 µM

On to `CN(C)Cc1cn(-c2ncc(-c3ccc(C(F)(F)F)cc3)c(NC3CCCCCC3)n2)nn1`, for which the growth in the assay on MDA-MB-435 melanoma was 95.2%; in the assay on SW-620 colon, 99.4%; in the assay with MCF7 breast, 70.3%; with HCT-116 colon, 66.3%; with HCC-2998 colon it was 94.8%; in the assay on KM12 colon, 86.3%.
Take `COc1cc(/C=C2\CCCC3=C2N=C2SC=NN2C3c2cc(OC)c(OC)c(OC)c2)cc(OC)c1OC` (stereo not drawn): the growth in the assay on MDA-MB-435 melanoma is -13.2% (active); in the assay on SW-620 colon it was 18.5%; in the assay with MCF7 breast, 27.4%; in the assay on HCT-116 colon, -23.5% (active); with HCC-2998 colon, 4.77% (active); in the assay on KM12 colon, -23.5% (active).
Turning to `O=C(Nc1ccncc1)C(=O)c1cn(S(=O)(=O)c2cccc3ccccc23)c2ccccc12`, the growth is -7.64% (active) with MDA-MB-435 melanoma; 71.4% with SW-620 colon; 52.3% with MCF7 breast; 45.8% in the assay on HCT-116 colon; 64.8% in the assay with HCC-2998 colon.
As to `N#CC1=C(Nc2ccccc2Cl)SC(c2ccccc2O)NC1=O` (stereo not drawn), the growth with BT-549 breast was 111%; with SW-620 colon it was 105%; with MCF7 breast, 105%; in the assay on HCT-116 colon, 109%; in the assay on HCC-2998 colon it was 109%; in the assay with KM12 colon, 116%.
